Source: the OligoGym collection
Note: reference of the scale not given here.

The sequences below were run against APLNR (assay: pooled miR-30 sensor sort-seq; sequence = guide strand). Conditions: shRNA.
With TAGCACTGCACCTTAGTGGTGT the sensor-assay potency score (higher = more potent) was 0.437. TAGCGGTCGAAGCTGAGGCCGG showed a sensor-assay potency score (higher = more potent) of -1.22. TACAGCGTCTTCACCAGGTGGT showed a sensor-assay potency score (higher = more potent) of 0.0282. Sequence TGGAGCACTAATTATCTGCTGA has a sensor-assay potency score (higher = more potent) of -0.596. Work on TATCTAGTCAGTGTCATGGTGC yielded a sensor-assay potency score (higher = more potent) of -0.323. TGTACTCACACTCAGACTGGTT showed a sensor-assay potency score (higher = more potent) of -1.04. AAACACGGTCCAGAGCACCAGA showed a sensor-assay potency score (higher = more potent) of -0.76. For TATAAGTACAACACACACAGAC, the sensor-assay potency score (higher = more potent) was 0.501.

These sequences were tested against APOA1 in the same assay as above. Conditions: shRNA.
For AACTGGGACACATAGTCTCTGC, the sensor-assay potency score (higher = more potent) was -0.955. Sequence TTCTCTTGCAGCTCGTGCAGCT has a sensor-assay potency score (higher = more potent) of -0.213. TTGAGCACATCCACGTACACAG gave a sensor-assay potency score (higher = more potent) of -0.115. With TGGGACACATAGTCTCTGCCGC the sensor-assay potency score (higher = more potent) was -0.692. For TAGCTGTTTTCCCAAGGCGGAG, the sensor-assay potency score (higher = more potent) was -1.51. TTGTCAAGGAGCTTTAGGTTTA showed a sensor-assay potency score (higher = more potent) of -0.808. TTGGAGCTCTGCGCGCAGCGGC showed a sensor-assay potency score (higher = more potent) of -1.17. In the case of TTAGCTGTTTTCCCAAGGCGGA, the sensor-assay potency score (higher = more potent) is reported as -1.3. In the case of TGTCTTTGAGCACATCCACGTA, the sensor-assay potency score (higher = more potent) is reported as -1.2. With TCAGCTTCTCTTGCAGCTCGTG the sensor-assay potency score (higher = more potent) was -1.07. TTCTTCTGGAAGTCGTCCAGGT was tested, and the sensor-assay potency score (higher = more potent) was -0.431. TTGCAGCTCGTGCAGCTTCTGG showed a sensor-assay potency score (higher = more potent) of -1.14. TTAGGTTTAGCTGTTTTCCCAA showed a sensor-assay potency score (higher = more potent) of 0.243. Sequence TTTGAGCACATCCACGTACACA has a sensor-assay potency score (higher = more potent) of -1.01. Work on TACTCGGCCAGTCTGGCGCCGC yielded a sensor-assay potency score (higher = more potent) of -0.96. Work on TAGGTTTAGCTGTTTTCCCAAG yielded a sensor-assay potency score (higher = more potent) of -1.2. For TTTAGCTGTTTTCCCAAGGCGG, the sensor-assay potency score (higher = more potent) was -0.584. Work on TAGAGCTCCATCTCCTCCTGCC yielded a sensor-assay potency score (higher = more potent) of 0.375. Sequence TCGCGCAGCTTGCTGAAGGTGG has a sensor-assay potency score (higher = more potent) of -0.684. TCTTGCTGCCAGAAATGCCGAG showed a sensor-assay potency score (higher = more potent) of -0.701. For TTGGCCTTCTCGCTGAGCGTGC, the sensor-assay potency score (higher = more potent) was -0.4.

These sequences were tested against APOA4 in the same assay as above. Conditions: shRNA.
Work on TTGAAGGTGCTGAAGAAGGAGT yielded a sensor-assay potency score (higher = more potent) of -1.02. Sequence TTCTTCTTCATCTGGAAGGTCA has a sensor-assay potency score (higher = more potent) of -0.417. TTGGCCTTGAGCTCGTCGGCGT showed a sensor-assay potency score (higher = more potent) of -0.576. For TGAAGTAGTCCCACATCACCGT, the sensor-assay potency score (higher = more potent) was -0.0577. With TTCTCCTTGAAGGTGCTGAAGA the sensor-assay potency score (higher = more potent) was -1.33. TCGGAACTCCTCCACCTGCTGG showed a sensor-assay potency score (higher = more potent) of -1.28. Work on AAGTAGTCCCACATCACCGTGG yielded a sensor-assay potency score (higher = more potent) of -0.243. TCTTCTGCAGGTCACCTGCGTA showed a sensor-assay potency score (higher = more potent) of -1.37. With TCGATCTTGGCCTTGAGCTCGT the sensor-assay potency score (higher = more potent) was -0.264. TCGGCGTTCTTCTTCATCTGGA gave a sensor-assay potency score (higher = more potent) of -0.527. TTGAGCTCCTCCACGTTCTGGT was tested, and the sensor-assay potency score (higher = more potent) was 0.494.
